Screening results as filed in PubChem.
Only some compounds are listed: those with a hit (about 2.5% of all), similar ones and a draw of the others.
TDP-43 yeast inh – inhibitors of TDP-43 toxicity in yeast; AID 652104; Potency, µM (top dose mostly 46.1 µM), inactives show at the highest dose growth rescue (activation), hits mostly activators; TDP-43 expressing yeast growth rescue, BacTiter-Glo, 24 h; 410,000 tested, 1.8% active; also: potency is read from the fitted curve at half-maximal effect; % of control where 0% means no effect; nearly all actives have a fitted effect of over 50% in size
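Luminescence from BacTiter-Glo reports growth of TDP-43-expressing yeast after 24 hr at 30 deg C with compound. Cells were raffinose-pregrown to mid-log, then seeded in galactose medium at OD600=0.02.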
aSyn yeast inh – rescues yeast growth from alpha-synuclein toxicity; 370,000 tested, 0.14% active; Yeast expressing alpha-synuclein, growth rescue, BacTiter-Glo, 24 h; AID 652106; Potency, µM (doses to about 46.1 µM), without a hit: at the top dose growth rescue (activation), hits mostly activators; also: potency is read from the fitted curve at half-maximal effect; % of control where 0% means no effect; nearly all actives have a fitted effect of over 65% in size
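Galactose-induced alpha-syn yeast (OD600=0.02, raffinose-pregrown) + pinned cpd, 24 hr, 30 deg C; growth by BacTiter-Glo luminescence. Growth restoration scores as activation.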
Mito fusion act – inhibitors of mitochondrial division or activators of mitochondrial fusion; S. cerevisiae fusion-defective mutant growth rescue, CellTiterGlo 48 h; Potency, µM (highest dose often 46.1 µM), without a hit: at the highest dose growth rescue (activation), actives largely listed as activators; 320,000 tested, 0.23% active; AID 485298; also: potency is read from the fitted curve at half-maximal effect; % of control where 0% means no effect; nearly all actives have a fitted effect of over 45% in size
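Temperature-sensitive fusion-defective S. cerevisiae (e.g. fzo1-1, mgm1-5) were grown with compound in YPEG medium (3% ethanol, 3% glycerol) for 48 hours at 37C. Growth rescue was measured as viability by CellTiterGlo luminescence after 10 minutes at ambient.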
pAkt inh – blocks phosphorylation of Akt. Neuro2A IGF-stimulated pAkt S473 HTRF, 20 min; stronger effect = lower value. activity change, % for hits at 50 µM. 360,000 tested, 0.32% active. AID 651550; in the data active = activity change below about -80%; inconclusive = mostly about -51% to -80%; also: % is scaled to controls: 0 for no effect and ±100 for the full control effect
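Neuro2A cells (4,500/well, DMEM with 0.5% FBS) were treated with compound at a single 50 µM final concentration, stimulated with 6 nM IGF for 20 min at 37 °C, and lysed. Phospho-Akt Ser473 was read by HTRF as 665/615 ratio ×10^4.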
CCT modulator – modulators of cytosolic chaperonin (CCT/TRiC) activity | purified chaperonin ATPase assay, HTRF ADP detection, 30 min | 360,000 tested, 0.3% active | activity change, % (test concentration not listed), hits read low; in the data active = activity change below about -30%; also: % is scaled to controls: 0 for no effect and ±100 for the full control effect
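TRiC (40 or 20 nM final, by batch activity) in 30 mM Tris pH 7.4, 100 mM KCl, 5 mM MgCl2, 1 mM DTT was treated with compound at 76 uM single dose, then 10 uM ATP, 30 min at 37 °C. ADP was read by HTRF Transcreener.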
Anesthetic bind – candidate novel general anesthetic via apoferritin binding; P02791; apoferritin/1-aminoanthracene competitive binding, fluorescence; Potency, µM (series often up to 77.5 µM), for inactives: top-dose activity change, negative = displacement, most hits filed as inhibitors; 350,000 tested, 0.074% active; also: potency is read from the fitted curve at half-maximal effect; % is scaled to controls: 0 for no effect and ±100 for the full control effect; nearly all actives have a fitted effect of over 20% in size
Target sequence (P02791 2-175 limits assumed): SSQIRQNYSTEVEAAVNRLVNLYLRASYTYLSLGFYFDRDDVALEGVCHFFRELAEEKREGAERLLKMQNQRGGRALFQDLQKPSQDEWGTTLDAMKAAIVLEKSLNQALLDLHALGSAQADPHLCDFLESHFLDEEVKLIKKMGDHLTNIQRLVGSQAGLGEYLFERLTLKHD
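Apoferritin-based anesthetic binding model; compound displacement of fluorescent 1-AMA measured as endpoint fluorescence after 10 minutes at room temperature, scaled to free-ligand and complex controls.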
An asterisk follows results filed as active; ! = not confirmed by another sample; [ ] = dose if it differs, or a comment. Unless noted, calls follow the shape of the dose curve; as a rule, active = well fitted curve in the direction sought with a large enough effect; inconclusive = small, poorly fitted or top-dose-only effect, or another doubt; inactive = no such curve, though single readings can be large; an effect the other way counts as inactive or inconclusive.

Screening Cc1cccc(/C(N)=N/OC(=O)c2ccc3c(c2)OCO3)c1 returned TDP-43 yeast inh inconclusive, aSyn yeast inh -72%, Mito fusion act 3%, pAkt inh inactive, CCT modulator 4 and Anesthetic bind -8%.
`COc1ccccc1NC(=O)CSc1ccc(-c2ccccn2)nn1` gave TDP-43 yeast inh 22µM*, aSyn yeast inh 10%, Mito fusion act -9%, pAkt inh inactive, CCT modulator -1 and Anesthetic bind -12%.
`COc1ccc(NC(=O)CN(C)S(=O)(=O)c2ccc(Cl)cc2)c([N+](=O)[O-])c1` gave TDP-43 yeast inh -16%, aSyn yeast inh 1%, Mito fusion act 1%, pAkt inh inactive, CCT modulator -1 and Anesthetic bind -7%.
Screening Cc1nc(N2CCCCC2)c2c(-c3cccs3)csc2n1 returned TDP-43 yeast inh 16µM*, aSyn yeast inh -17%, Mito fusion act 3%, pAkt inh inactive, CCT modulator -4 and Anesthetic bind -13%.
For O=C(NCCc1csc(-c2ccc(Cl)cc2)n1)c1ccco1 the results were TDP-43 yeast inh 16µM*!, aSyn yeast inh -14%, Mito fusion act 9%, pAkt inh inactive, CCT modulator 1 and Anesthetic bind -14%.
`O=C(COc1ccc(Cl)cc1)Nc1nnc(-c2ccc3c(c2)CCCC3)o1` gave TDP-43 yeast inh inconclusive, aSyn yeast inh 29%, Mito fusion act inconclusive, pAkt inh inactive, CCT modulator -1 and Anesthetic bind -2%.
CCN(CC)/[N+]([O-])=N/OCOC(=O)c1ccccc1OC(C)=O was read as aSyn yeast inh 9%.
For Cc1ccc(OCCCC(=O)N2CCN(S(=O)(=O)c3cccc(F)c3)CC2)cc1 the results were TDP-43 yeast inh -10%, aSyn yeast inh 13%, Mito fusion act 5%, pAkt inh inactive and CCT modulator -3.
`CCOc1ccc(C(=O)NCC(=O)OCc2c(F)cccc2Cl)cc1` gave TDP-43 yeast inh 22µM*, aSyn yeast inh 1%, Mito fusion act -4%, pAkt inh inactive, CCT modulator 0 and Anesthetic bind -2%.
Screening COc1ccc(Cl)cc1-c1cc(C(=O)NCc2cccc(Cl)c2)[nH]n1 returned TDP-43 yeast inh -18%, aSyn yeast inh 8%, pAkt inh inactive and CCT modulator -1.
For COc1cccc(-c2cnc3c(NC=O)cc(-c4ccc(OC)cc4OC)cn23)c1 the results were TDP-43 yeast inh 22µM*, aSyn yeast inh -7%, pAkt inh inactive and CCT modulator -35*.
For CC1(C)Oc2ccc(NC(=O)C3COc4ccccc4O3)cc2O1 (stereo not drawn) the results were TDP-43 yeast inh 10µM*, aSyn yeast inh -28%, Mito fusion act -29%, pAkt inh inactive, CCT modulator -2 and Anesthetic bind inconclusive.
`CCOC(=O)c1sc(NC(=O)c2cncc(Br)c2)nc1C` gave Mito fusion act -6% and Anesthetic bind 3%.
For CCc1ccc(CNC(=O)Cn2nc(-c3ccccc3)ccc2=O)cc1 the results were TDP-43 yeast inh 1%, aSyn yeast inh 11%, Mito fusion act -19%, pAkt inh inactive, CCT modulator -5 and Anesthetic bind 11µM*.
`C/C=C\C1=C(CO)C(=O)[C@@H]2OC2C1=O` (stereo partly drawn) gave Anesthetic bind 4%[15.3 µM].
For Cc1ccc(-c2nc3ccccc3c(=O)n2O)cc1 the results were TDP-43 yeast inh -40%, aSyn yeast inh 20µM*, Mito fusion act -10%, pAkt inh inactive, CCT modulator 1 and Anesthetic bind -2%.
Screening Cc1cccc(NC(=O)C2CCCN(C(=O)Nc3ccccc3)C2)c1C (stereo not drawn) returned TDP-43 yeast inh 1%, aSyn yeast inh -12%, Mito fusion act -1%, pAkt inh -110%*, CCT modulator 1 and Anesthetic bind -4%.
`Cc1ccc(C2C=C(c3ccc4c(c3)OCO4)Nc3ncnn32)cc1` (stereo not drawn) gave TDP-43 yeast inh 13µM*, aSyn yeast inh 10%, Mito fusion act -24%, pAkt inh inactive, CCT modulator 0 and Anesthetic bind 571%.
`CC(C)(C)c1ccc(-n2nc(C#N)c(Cl)cc2=O)cc1` gave TDP-43 yeast inh 3.5µM*, aSyn yeast inh -1%, Mito fusion act 7%, pAkt inh inactive, CCT modulator 0 and Anesthetic bind inconclusive.
For O=C(C1CCCN(S(=O)(=O)c2cccc3nonc23)C1)N1CCN(c2cccc(Cl)c2)CC1 (stereo not drawn) the results were TDP-43 yeast inh -27%, aSyn yeast inh 7%, Mito fusion act -1%, pAkt inh inactive, CCT modulator -1 and Anesthetic bind -12%.
`CN(C)c1ccc(CNC(=O)C2CCCN(S(=O)(=O)c3ccc4c(c3)CCCC(=O)N4)C2)cc1` (stereo not drawn) gave TDP-43 yeast inh 11% and Anesthetic bind 4%.
Screening O=C(/C=C/c1ccccc1)c1ccc2c(c1)OCO2 returned TDP-43 yeast inh inconclusive, aSyn yeast inh 5%, Mito fusion act -6%, pAkt inh inactive, CCT modulator -1 and Anesthetic bind -6%.
For CCCCCC1CC(CC(=O)Nc2ccc([N+](=O)[O-])cc2)C(=O)O1 (stereo not drawn) the results were TDP-43 yeast inh 22%, aSyn yeast inh 13%, Mito fusion act 13%, pAkt inh inactive, CCT modulator 1 and Anesthetic bind 16µM*.
`CCCN1CNc2c(c(=O)[nH]c(=S)n2CCc2ccc(Cl)c(Cl)c2)C1` gave aSyn yeast inh -1%.
`CCC(=O)c1ccc(OCc2ccccc2)c(OC)c1` gave TDP-43 yeast inh 11µM*, aSyn yeast inh 10%, Mito fusion act 29%, pAkt inh inactive, CCT modulator 0 and Anesthetic bind -7%.
For O=C(CSc1ccccc1)NCc1ccccc1 the results were TDP-43 yeast inh 0%, aSyn yeast inh 0%, Mito fusion act 2%, pAkt inh inactive, CCT modulator 0 and Anesthetic bind -6%.
`CCCN1C(=O)c2ccccc2NC1c1ccc(OC)cc1OC` (stereo not drawn) gave TDP-43 yeast inh -12%, aSyn yeast inh 7%, Mito fusion act 4%, pAkt inh inactive, CCT modulator 2 and Anesthetic bind 1%.
`Cc1ccc(NS(=O)(=O)c2ccc(-c3cc(C)no3)cc2)c(C)c1` gave TDP-43 yeast inh inconclusive and Anesthetic bind -16%.
For Cc1cc(Sc2ncnc(N)c2[N+](=O)[O-])ncn1 the results were TDP-43 yeast inh 22µM*, aSyn yeast inh -8%, Mito fusion act -2%, pAkt inh inactive, CCT modulator -1 and Anesthetic bind -9%.
Screening O=C(NCc1ccccc1)C1Nc2ccc(OC(F)(F)F)cc2C2C=CCC12 (stereo not drawn) returned TDP-43 yeast inh 22µM*, aSyn yeast inh 1%, pAkt inh inactive and CCT modulator -2.
For O=C(C(=O)N1CCC(c2ccccc2)CC1)c1cccc([N+](=O)[O-])c1 the results were TDP-43 yeast inh inconclusive, aSyn yeast inh inconclusive and pAkt inh inactive.
O=C(NCCN1CCOCC1)c1c(O)nc2ccccn2c1=O was read as TDP-43 yeast inh -10%, aSyn yeast inh 0%, Mito fusion act -21%, CCT modulator -72* and Anesthetic bind 7%.
